Experimental data taken from PubChem BioAssay AID651784 (National Center for Advancing Translational Sciences (NCATS), 2012).
Results filed as inconclusive are left out. Active and inactive are the calls of the source. Calls follow the shape of the dose curve; as a rule, active = well fitted inhibition curve with a large enough effect; inconclusive = small, poorly fitted or top-dose-only effect; inactive = no such curve, though single readings can be large or run the other way.

Assay: Acumen qHTS Assay for Inhibitors of the mTORC1 Signaling Pathway in MEF (Tsc2-/-, p53-/-) Cells: Hit Validation; also: nearly all actives have a fitted effect of over 65% in size
Conditions: Acumen imaging; activity change, negative = inhibition: at 37.3 µM (top of the series)
Description: The mammalian target of rapamycin (mTOR) is an intracellular serine/threonine kinase Aberrant regulation of mTOR signaling plays a causative role in a number of human diseases, including cancer, benign tumors such as lymphangioleiomyomatosis (LAM) and Tuberous Sclerosis Complex (TSC), and metabolic diseases such as diabetes and obesity. This project aims to identify inhibitors of ribosomal protein S6 (rpS6) phosphorylation. The phosphorylation of rpS6 is a key event downstream of mTOR activation. The assay uses a phospho-specific antibody of phospho-rpS6 to detect inhibitors of mTOR activation. Mutations in the Tsc1 and Tsc2 genes are the underlying genetic lesions responsible for TSC, causing constitutive activation of the mTORC1 pathway and leading to profound effects on cell metabolism. Aberrant metabolism in cancer has recently received significant attention as a target to develop therapeutic agents in the treatment of cancer.1 As Tsc2-/- cells have lost the ability to respond to energy and growth factor deprivation, these cells are unable to properly down regulate cellular biosynthetic processes in response to metabolic stress, and are thus extremely sensitive to glucose deprivation-induced death.2 A central goal of this project is to explore the unique cell survival and metabolic properties of cells with Tsc1 or Tsc2 by screening for compounds that selectively target the Tsc2-/- MEFs by screening both Tsc2-/- and WT MEF cell lines. We hope to better understand these aspects of TSC physiology in order to exploit them for therapeutic benefit.
NIH Molecular Libraries Probe Production Centers Network [MLPCN]
NIH Chemical Genomics Center [NCGC]
Assay Submitter (PI): Blenis, John; Harvard University
For quantitative high throughput analysis of mTORC1 signaling, we developed a cell-based assay for immuno-fluorescence based detection of rpS6 phosphorylation on the Acumen Explorer that will be used a platform for the primary small molecule screen. Mouse embryonic fibroblasts (MEFs) are cultured in 1536-well plates using DMEM + 10% FBS. Twenty-four hrs after plating, test compounds (solubilized in DMSO) are delivered and incubated with the cells for 24 hrs at 37 degree Celsius. Following the incubation, media with compound is aspirated and the cells are fixed in 4% paraformaldehyde (PFA) containing PBS + 0.2% TX-100. Next, PFA is aspirated, cells are washed two times with PBS plus 0.2% TX-100 and the cells are blocked for 1 hr at room temperature (blocking buffer: LiCOR Blocking Buffer plus 0.2% TX-100). This is followed by aspiration and staining with Alexa-488 conjugated-phospho-rpS6 Ser235/236 antibody for 2 hours at room temperature (Cell Signaling Technology # 4803, 1:50 dilution in blocking buffer). Cells are washed two times with PBS plus 0.2% TX-100, and stained with 10 uM propidium iodide (PI) for 20-25 minutes for cell number measurement (1:500 dilution of Hoescht staining is also added for IN Cell imaging). The plates are scanned on the Acumen Explorer laser scanning instrument (TTP Labtech) using the 488nm laser for simultaneous excitation of the Alexa-488 and PI. […] Fluorescence emission from the PI stain is selected using a 575-640 nm band pass filter. The normalized phospho-S6 staining is calculated as the ratio of the integrated Alexa 488 intensity divided by the integrated PI intensity for the single concentration rapamycin control (7.5 nM) and DMSO columns. […] Inhibition of the pathway is defined based on the normalized phospho-S6 intensity in rapamycin treated cells. Active cells are defined as those with a normalized phospho-S6 staining above this threshold, and each treatment is reported as the % positive cells in the well, where thresholds are defined by selecting wells with the highest and lowest signal and differentiating between the % non-active and % active populations. In addition to the pathway specific phospho-S6 endpoint, the number of PI stained cells from the Acumen is recorded as a measure of cell viability. […]
Potency is read from the fitted curve at half-maximal effect.

Question: Which activity change, negative = inhibition does the source give for `CCCCOc1cccc(C(=O)N2CCN(CCc3ccncc3)CC2)c1` here?
Answer: 0.726%

Question: With `Cc1nc2nncn2c(NCc2ccc(Cl)cc2)c1C` as the compound, how does the Potency read?
Answer: 4.14 µM (active)

Question: Which activity change, negative = inhibition does the source give for `Cc1ccc(S(=O)(=O)c2nc(-c3cccs3)oc2SCC(=O)Nc2cc(C)cc(C)c2)cc1` here?
Answer: -132%

Question: Which activity change, negative = inhibition does the source give for `CCOc1cc(CNc2ccc(O)cc2)cc(Cl)c1OCc1ccccc1` here?
Answer: -9.52%

Question: Which activity change, negative = inhibition does the source give for `CCOc1cc(CNc2ccc(O)cc2)ccc1OCc1ccc(Cl)cc1` here?
Answer: -17.1%

Question: Which activity change, negative = inhibition does the source give for `CCC(C)NC(=O)c1sc2nc(C)c(C(=O)Nc3ccc(C)cc3C)c(-c3ccc(Cl)cc3)c2c1N` (stereo not given) here?
Answer: -10.2%

Question: With `CCc1ccc(CN(Cc2ccco2)C(=O)c2cc(-c3ccc(C)c(F)c3)on2)cc1` as the compound, how does the activity change, negative = inhibition read?
Answer: -10.4%

Question: Which Potency does the source give for `COc1ccc(CNC(=O)c2cccc(N3CCCS3(=O)=O)c2)cc1OC` here?
Answer: 5.21 µM (active)

Question: For `CCC(C)Sc1oc(-c2ccco2)nc1S(=O)(=O)c1ccc(C)cc1` (stereo not given), which activity change, negative = inhibition is on record?
Answer: 3.02%

Question: Which Potency does the source give for `Cc1ccc(OCC(O)Cn2c(=N)n(CCN3CCCCC3)c3ccccc32)cc1` (stereo not given) here?
Answer: 10.4 µM (active)

Question: For `Cc1ccc(C(C)C)c(OCC(=O)Nc2cc(-c3nc4ccccc4[nH]3)ccc2C)c1`, which activity change, negative = inhibition is on record?
Answer: -3.97%

Question: For `Cc1ccc(NC(=O)c2c(NC(=O)C(F)(F)F)sc3c2CCCCC3)cc1`, which activity change, negative = inhibition is on record?
Answer: -36.6%

Question: Which Potency does the source give for `Cc1ccc(-c2csc(-c3cc4c([nH]c3=O)CC(c3ccccc3)CC4=O)n2)cc1` (stereo not given) here?
Answer: 0.927 µM (active)

Question: With `CC1C(=O)Nc2ccc(S(=O)(=O)Nc3ccccc3Br)cc2NC1=O` (stereo not given) as the compound, how does the activity change, negative = inhibition read?
Answer: 8.5%

Question: With `COc1ccc(N(C)C(=O)c2cc(S(=O)(=O)N3CCc4ccccc43)cn2C)c(OC)c1` as the compound, how does the activity change, negative = inhibition read?
Answer: 18.7%

Question: Which activity change, negative = inhibition does the source give for `CN1CCN(C(CNC(=O)C(=O)Nc2cccc(Cl)c2)c2ccc3c(c2)OCO3)CC1` (stereo not given) here?
Answer: -4.53%

Question: For `COc1cc(-c2ccno2)ccc1S(=O)(=O)N1CCN(c2cc(C)ccc2C)CC1`, which activity change, negative = inhibition is on record?
Answer: -45.4%

Question: With `O=c1c(-c2cc(-c3ccc(F)cc3)nc3c2COc2ccc(Cl)cc2-3)coc2ccc(F)cc12` as the compound, how does the activity change, negative = inhibition read?
Answer: 7.23%

Question: Which activity change, negative = inhibition does the source give for `Cc1nn(C(C)C(=O)NC2CCCCC2)c(=O)c2c1sc1ccccc12` (stereo not given) here?
Answer: -2.94%

Question: For `CCC1CN(C(=O)NCc2ccc(F)cc2)c2cc(C)ccc2O1` (stereo not given), which activity change, negative = inhibition is on record?
Answer: 0.784%

Question: For `CCS(=O)(=O)c1ncc(Cl)c(C(=O)Nc2ccccc2)n1`, which Potency is on record?
Answer: 1.31 µM (active)

Question: With `CN(Cc1ccccc1)C(=O)CSc1c2c(nc3ccc(Cl)cc13)CCCC2` as the compound, how does the activity change, negative = inhibition read?
Answer: 9.63%

Question: With `COC(=O)c1ccccc1NC(=O)Cn1c(=O)n(-c2ccc(C)cc2)c(=O)c2ccccc21` as the compound, how does the Potency read?
Answer: 5.85 µM (active)

Question: For `Cc1ccc(NC(=O)c2nc(S(=O)(=O)Cc3ccc(F)cc3)ncc2Cl)cc1C`, which Potency is on record?
Answer: 11.7 µM (active)

Question: For `COc1cc(CNc2ccc3c(c2)ncn3C(C)C)cc(OC)c1OC`, which activity change, negative = inhibition is on record?
Answer: -25.9%

Question: For `CCCCN(CCCNC(=O)c1cc(Nc2cccc(SC)c2)nc2ccccc12)Cc1ccccc1`, which activity change, negative = inhibition is on record?
Answer: -95.1%

Question: For `CCOc1ccccc1NC(=O)CSc1cc(=O)n(CC)c2ccccc12`, which activity change, negative = inhibition is on record?
Answer: 1.04%

Question: With `NC(=O)c1ccc(-c2nc(-c3ccc4c(c3)OCO4)c(-c3ccccn3)[nH]2)cc1` as the compound, how does the activity change, negative = inhibition read?
Answer: -5.7%

Question: With `CCOc1ccc(Nc2nc(N)c(C(=O)c3ccccc3Cl)s2)cc1` as the compound, how does the activity change, negative = inhibition read?
Answer: -95%

Question: For `O=C(CS(=O)(=O)c1cccc2nsnc12)NCc1ccc(Cl)cc1`, which activity change, negative = inhibition is on record?
Answer: 10.4%

Question: Which activity change, negative = inhibition does the source give for `O=C(Cn1cc(SCc2ccccc2)c2ccccc21)N1CCCCCC1` here?
Answer: 15.1%

Question: Which activity change, negative = inhibition does the source give for `CCCCS(=O)(=O)c1oc(-c2ccc(F)cc2)nc1S(=O)(=O)c1ccccc1` here?
Answer: -151%

Question: With `O=C(c1ccco1)n1nc(-c2ccc(Cl)cc2)nc1NCc1ccccc1` as the compound, how does the activity change, negative = inhibition read?
Answer: -47.3%

Question: Which Potency does the source give for `COc1ccc(Cl)cc1NC(=O)CCCS(=O)(=O)c1nc(-c2ccc(OC)c(OC)c2)cc(C(F)(F)F)n1` here?
Answer: 10.4 µM (active)

Question: Which activity change, negative = inhibition does the source give for `CCOc1c(Br)cc(C2CC(=O)Nc3cc4c(cc32)OCO4)cc1OC` (stereo not given) here?
Answer: -47.7%

Question: Which Potency does the source give for `CCOC(=O)c1c(NC(=O)c2nc(S(C)(=O)=O)ncc2Cl)sc(C(C)=O)c1C` here?
Answer: 4.14 µM (active)

Question: Which Potency does the source give for `Cc1c(C(=O)OC2CCC(C)CC2)[nH]c2c1C(=O)CC(c1ccc(F)cc1)C2` (stereo not given) here?
Answer: 1.04 µM (active)

Question: For `Cc1nn(CCCC(=O)NCc2cccc(Cl)c2)c(=O)c2c1sc1ccccc12`, which activity change, negative = inhibition is on record?
Answer: -2.73%

Question: With `COc1ccc2nc(NC(=O)c3nc(S(=O)(=O)Cc4ccccc4)ncc3Cl)sc2c1` as the compound, how does the Potency read?
Answer: 5.85 µM (active)

Question: Which activity change, negative = inhibition does the source give for `CCOc1ccc(-c2nc(SCC(=O)c3ccccc3)n[nH]2)cc1` here?
Answer: -131%
